40 molecules from PubChem BioAssay (Tox21) can be followed below.

Inconclusive results are not listed. Activity calls are given as the source filed them. Calls come from the whole dose curve; as a rule, active = well fitted activation curve with a large enough effect in the signal ratio in the repeat runs (not every such curve was filed as active); inconclusive = weak or mixed curves; inactive = flat fitted curve, though single readings scatter; the % refers to the signal ratio.
% is set by controls: 0 for no effect and ±100 for the full control effect.

The nature of the experiment: qHTS assay to identify small molecule agonists of the TGF-beta/Smad signaling pathway (AID 1346859). Conditions: SBE-bla HEK293T, TGF-beta/Smad beta-lactamase reporter, 5 h; series mostly up to 76.8 µM; activation: at the top concentration. The source says:
U.S. Tox21 Program National Center for Advancing Translational Sciences [NCATS] NIH Chemical Genomics Center [NCGC] U.S. Environmental Protection Agency [EPA] National Institutes of Environmental Health Sciences [NIEHS] National Toxicology Program [NTP] U.S. Food and Drug Administration [FDA] Tox21 Assay Overview: Transforming growth factor beta (TGF-beta) superfamily consists of a large number of structurally related dimeric proteins that act as hormones or local mediators in regulating a wide range of biological functions. This superfamily includes TGF-betas themselves, the bone morphogenetic proteins (BMPs) and the activins. These ligands induce oligomerization of serine/threonine receptor kinases and phosphorylate the cytoplasmic signaling molecules of Smad protein family. CellSensor SBE-bla HEK 293T cell line (Life Technologies, Carlsbad, CA), responsive to TGF-beta was used to screen Tox21 10K compound library for identification of agonists/antagonists of the Smad signaling pathway. This cell line contains a beta-lactamase reporter gene under control of the Smad binding element (SBE) stably integrated into HEK 293T cells.
Tox21 Assay Protocol Summary: SBE-bla HEK 293T cells were dispensed at 4,000/well in 6 uL of assay medium into black wall/clear-bottom 1536-well plates using a Multidrop Combi (ThermoFisher Scientific, Waltham, MA) dispenser. After the assay plates were incubated at 37 C and 5% CO2 for an overnight, 23 nL of compounds dissolved in DMSO, positive controls or DMSO only was transferred to the assay plate by a Pintool station (Kalypsys, San Diego, CA). The assay plates were incubated at 37 C and 5% CO2 for 5 hr. One uL of LiveBLAzer B/G FRET substrate (Life Technologies) was added using a Flying Reagent Dispenser (Aurora Discovery, San Diego, CA) and the plates were incubated at room temperature for 2 hr. Fluorescence intensity (405 nm excitation, 460 nm and 530 nm emissions) was measured using an Envision plate reader (PerkinElmer, Shelton, CT).
Background: qHTS replaces the single test concentration by a dilution series.
In the case of `CCOC(=O)c1cc(=O)c2c(OCC(COc3cccc4oc(C(=O)OCC)cc(=O)c34)OC(=O)[C@@H](N)CCCCN)cccc2o1`, the “activation” value is 2.9% [at 35.3 µM] (inactive).

On to `Nc1ccc(Oc2ccc(N)c(N)c2)cc1`, for which the “activation” value was -0.497% (inactive).

Take `O=C(O)CN(CCN(CC(=O)O)CC(=O)O)CCN(CC(=O)O)CC(=O)O`: the activation is 3.97% [at 15.8 µM] (inactive).

For `CC(C)C(=O)OC/C=C/c1ccccc1`, the “activation” value is -0.785% (inactive).

For the molecule `CC(CNC1CCCCC1)OC(=O)c1ccccc1` (stereo not given), the “activation” value was -0.303% [at 35.3 µM] (inactive).

`Cc1ccccc1C(=O)Nc1ccc(C(=O)N2CCCC(O)c3cc(Cl)ccc32)c(C)c1` (stereo not given): the “activation” value is -8.08% [at 35.3 µM] (inactive).

On to `COc1ccc2nc(NC(=O)Nc3ccccc3)sc2c1`, for which the “activation” value is 0.758% [at 35.3 µM] (inactive).

Consider `NC/C=C/C(=O)O`, for which the “activation” value was 0.4% [at 35.3 µM] (inactive).

Take `CC(=O)Nc1ccc(C)c(Cl)c1`: the “activation” value was -1.19% (inactive).

As for `COc1ccc(S(=O)(=O)Nc2nnc(CC(C)C)s2)cc1`, the “activation” value is -5.9% [at 35.3 µM] (inactive).

As to `C=C(C)C(=O)OCCOP(=O)(O)O`, the “activation” value was 0.252% (inactive).

Turning to `C=CCCC=C`, the “activation” value was 3.7% (inactive).

With `CC1(O)CSC(C)(O)CS1` (stereo not given), the “activation” value was 2.61% (inactive).

As for `CN1CCN(c2c(F)cc3c(=O)c(C(=O)O)cn(CCF)c3c2F)CC1`, the “activation” value was 0.697% [at 35.3 µM] (inactive).

With `CCCCOc1cc(C(=O)NCCN(CC)CC)c2ccccc2n1`, the “activation” value was 0.474% [at 35.3 µM] (inactive).

Take `CCCCCCCCCCCCOCCOS(=O)(=O)O`: the “activation” value was 1.68% (inactive).

Regarding `C[C@]12C(=O)OC(=O)[C@H]1[C@H]1C=C[C@@H]2C1`, the “activation” value was -0.591% (inactive).

On to `COC(C)CCO` (stereo not given), for which the “activation” value is 4.69% (inactive).

For `C[C@]12CCC(=O)C=C1CC[C@@H]1[C@@H]2CC[C@@]2(C)[C@H]1CC[C@]2(O)C(=O)CO`, the “activation” value is 3.46% [at 35.3 µM] (inactive).

In the case of `CC(=O)N(CC(O)CN(C(C)=O)c1c(I)c(C(=O)NCC(O)CO)c(I)c(C(=O)NCC(O)CO)c1I)c1c(I)c(C(=O)NCC(O)CO)c(I)c(C(=O)NCC(O)CO)c1I` (stereo not given), the “activation” value is 4.22% [at 35.3 µM] (inactive).

`CCCCCCCCOC(=O)CCCCCCCCC(=O)OCCCCCCCC`: the “activation” value was -0.482% (inactive).

For `O=C1CCCCCCCCCCC(=O)OCCO1`, the “activation” value was -3.4% (inactive).

Turning to `CN1CCN(N)CC1`, the “activation” value is 2.09% [at 35.3 µM] (inactive).

As to `CCN1CC(CCN2CCOCC2)C(c2ccccc2)(c2ccccc2)C1=O` (stereo not given), the “activation” value was -3.1% [at 35.3 µM] (inactive).

With `CCc1cc(Cl)c(OC)c(C(=O)NC[C@@H]2CCCN2CC)c1O`, the “activation” value was 1.84% [at 35.3 µM] (inactive).

As for `CC(C)C(=O)OCC(C)(C)C(O)C(C)C` (stereo not given), the “activation” value is 2.57% (inactive).

Regarding `CCCCC(CC)COC(=O)COc1cc(Cl)c(Cl)cc1Cl` (stereo not given), the “activation” value is -1.64% (inactive).

Turning to `Cc1c[nH]c(=S)[nH]c1=O`, the “activation” value is -0.846% (inactive).

Turning to `C=O`, the “activation” value was -0.371% (inactive).

Consider `COC(=O)/C=C(/C)N`, for which the “activation” value was 3.77% [at 35.3 µM] (inactive).

Regarding `CNCCC(Oc1ccccc1OC)c1ccccc1` (stereo not given), the “activation” value is -0.53% [at 35.3 µM] (inactive).

As for `ICCc1ccccc1`, the “activation” value was 0.849% (inactive).

On to `CN1CCN(c2c(F)cc3c(=O)c(C(=O)O)cn4c3c2SCC4)CC1`, for which the “activation” value is -3.65% [at 35.3 µM] (inactive).

For `CC(C)(C)c1ccc(OC(=O)c2ccccc2O)cc1`, the “activation” value was 9.01% (inactive).

As for `CCCCN1C[C@H](O)[C@@H](O)[C@H](O)[C@H]1CO`, the “activation” value was 0.413% [at 35.3 µM] (inactive).

Consider `Cc1onc(-c2ccccc2)c1C(=O)Cl`, for which the “activation” value was -0.49% [at 35.3 µM] (inactive).

Take `O=CCCc1ccccc1`: the “activation” value was 0% (inactive).

Consider `CCCCNC(=S)NCCCC`, for which the “activation” value was 1.12% (inactive).

On to `NNS(=O)(=O)c1ccc(Oc2ccc(S(=O)(=O)NN)cc2)cc1`, for which the “activation” value was 0.183% (inactive).

As to `CC1(C)S[C@@H]2[C@H](NC(=O)C(C(=O)O)c3ccccc3)C(=O)N2[C@H]1C(=O)O` (stereo not given in full), the “activation” value is 4.01% [at 35.3 µM] (inactive).
